Data on 98 compounds can be found in PubChem BioAssay AID1531 (NMMLSC, 2009).

About 3,300 (1.1%) of roughly 290,000 compounds were called active. The sample holds actives, similar compounds and a random draw of the others, so the mix is not that of the screen. No stated cut-off is given here; in the data, active means binding response below about 67% or above about 130%; inconclusive means no clear call, values can overlap the other calls; inactive means in between.

This assay concerns the target Mitogen-activated protein kinase kinase kinase 2 (Homo sapiens) (UniProt Q9Y2U5). In words: wildtype MEKK2 PB1-MEK5 interaction, increase or decrease – biochemical, multiplex bead flow cytometry, Alexa488-MEK5, primary screen (AID 1531). The conditions noted are these: Alexa488-MEK5 binding to MEKK2 WT, at 10 µM, actives lie on both sides. On the technique in general: A flow cytometer gives signals particle by particle.
With `Cc1ccc(C(CNC(=O)Nc2cccc(C)c2)N2CCN(C)CC2)cc1` (stereo not drawn), the binding response (% of control) is 104% (inactive).
The result for `O=C(O)c1ccccc1-c1ccccc1C(=O)NCCc1ccccc1` reads 100% (inactive); that for `CC(=O)[C@@]12O[C@@H]1C[C@H]1[C@@H]3CC[C@H]4C[C@@H](O)CC[C@]4(C)[C@H]3CC[C@@]12C`, 107% (inactive).
In the case of `O=C1C(Cc2ccc(O)cc2)NC(=S)N1Cc1ccccc1` (stereo not drawn), the binding response (% of control) is 97% (inactive).
The result for `O=C(NC(=S)NC1CCCCC1)c1ccc(Cl)cc1` reads 103% (inactive).
Regarding `O=C(OCC1O[C@@H](OC(=O)c2cc(O)c(O)c(O)c2)[C@@H](OC(=O)c2cc(O)c(O)c(O)c2)[C@@H](OC(=O)c2cc(O)c(O)c(O)c2)[C@@H]1OC(=O)c1cc(O)c(O)c(O)c1)c1cc(O)c(O)c(O)c1` (stereo partly drawn), the binding response (% of control) was 62% [inhibitor] (active).
Under `CC(NS(=O)(=O)c1ccc(Cl)cc1)C(=O)Nc1ccc2c(c1)OCCO2` (stereo not drawn) stands 97% (inactive).
Regarding `COc1ccc(C2CC(c3cccs3)=NN2c2ccccc2)cc1` (stereo not drawn), the binding response (% of control) was 81% (inactive).
The result for `CCOC(=O)C1CCN(C(=O)COc2cccc3ccccc23)CC1` reads 97% (inactive); that for `Cc1snc(SCc2c(F)cccc2Cl)c1C#N`, 108% (inactive); that for `O=C(CC1SCCNC1=O)Nc1ccc(Cl)c(Cl)c1` (stereo not drawn), 186% (active).
The result for `COc1ccc(C(=O)N2CCCCC2C(=O)Nc2ccc(-n3nc(C)cc3C)cc2)o1` (stereo not drawn) reads 107% (inactive); that for `COc1cc2c(cc1OC)C(c1ccncc1)CC(=O)N2` (stereo not drawn), 117% (inactive).
On to `COCCNC(=S)N/N=C/c1c(C)[nH]c2ccccc12`, for which the binding response (% of control) was 24% (active).
The result for `COc1ccc2[nH]c3nc(SCC(=O)NC4CC4)nnc3c2c1` reads 104% (inactive); that for `O=C(CN1CCN(C2CCCCC2)CC1)Nc1ccccc1N1CCCCC1`, 109% (inactive).
Under `CCN(CC)CCC(c1ccc2c(c1)OCO2)c1c(OC)cc(OC)c2c(-c3ccccc3)cc(=O)oc12` (stereo not drawn) stands 137% (active); under `COc1cc2ccccc2cc1C(=O)N(CCN(C)C)c1nc2c(F)cccc2s1`, 113% (inactive); under `O=C(NCc1ccccc1Cl)C1CCN(c2ncnc3c2nc2n3CCCCC2)CC1`, 102% (inactive).
Take `CSc1ccccc1NC(=O)c1ccc2c(c1)CCN2S(C)(=O)=O`: the binding response (% of control) was 106% (inactive).
As to `S=C(NCc1ccc(Cl)cc1)NC1CCCCC1`, the binding response (% of control) was 106% (inactive).
Consider `CC(C)Oc1ccc(CN2CCC(n3nccc3NC(=O)c3cccnc3)CC2)cc1`, for which the binding response (% of control) is 142% (active).
`COc1ccc(CNC(=O)c2ccc(Br)s2)cc1OC`: the binding response (% of control) was 96% (inactive).
The result for `Cc1cccc(C(=O)OC(C)CN2CCN(C)CC2)c1` (stereo not drawn) reads 97% (inactive); that for `CC1(C)C2CC[C@]3(C)C(CC=C4[C@@H]5C[C@@](C)(CO)CC[C@]5(C(=O)O)CC[C@]43C)[C@@]2(C)CC[C@@H]1O` (stereo partly drawn), 105% (inactive).
Regarding `CCCCC1(C(=O)OCC)NC(c2ccc(O)cc2)C2C(=O)N(c3ccccc3)C(=O)C21` (stereo not drawn), the binding response (% of control) is 99% (inactive).
Under `Cc1ccccc1N(C(=O)CNC(=O)c1cccs1)C(C(=O)NC1CCCC1)c1ccncc1` (stereo not drawn) stands 98% (inactive).
Under `O=C(O)CC/C(=C\c1cc2c(cc1Br)OCO2)c1nc2ccccc2s1` stands 95% (inactive); under `CCc1cccc(C)c1NC(=S)N(CCCN1CCN(C)CC1)Cc1cccs1`, 100% (inactive); under `Clc1ccc2nc(-c3ccccc3)nc(C(Cl)Cl)c2c1`, 90% (inactive).
With `CCOc1ccc2nc(N(CCN(C)C)C(=O)c3ccc4ccccc4c3)sc2c1`, the binding response (% of control) is 129% (inactive).
Take `O=C(Nc1cn(-c2ccccc2)nc1-c1ccccc1)c1ccccc1`: the binding response (% of control) was 96% (inactive).
Under `Cn1c(C(=O)NCCCN2CCCCC2)cc2sccc21` stands 138% (active); under `Cc1cccc(NC(=O)c2ccc(S(=O)(=O)N(C)CC3CCCO3)cc2)c1C` (stereo not drawn), 99% (inactive); under `Cc1cc([N+](=O)[O-])ccc1NC(=O)c1ccc(NC(=O)C(C)C)cc1`, 101% (inactive).
Under `CCCCN(CC)C(=O)c1ccc2c(c1)OCO2` stands 100% (inactive).
The result for `CCn1c(CC(=O)Nc2ccccc2)nnc1SCC(=O)N1CCOCC1` reads 96% (inactive).
For `COC(=O)c1ccc(C(=O)OC)c(NC(=S)N2CCN(c3ccc(F)cc3)CC2)c1`, the binding response (% of control) was 98% (inactive).
As to `Cc1cc(/C=C2/C(=N)N3C(=NC2=O)SN=C3S(C)(=O)=O)c(C)n1-c1ccccc1`, the binding response (% of control) was -2% (active).
Under `COC(=O)c1c(-c2ccsc2)oc2ccc(-c3cc(OC)c(OC)c(OC)c3)cc12` stands 96% (inactive); under `COc1ccc(CNC(=O)C2CCN(S(C)(=O)=O)CC2)cc1`, 42% [inhibitor] (active); under `N#Cc1c(Cl)nc(-c2cccnc2)nc1-c1ccccc1`, 106% (inactive).
For the compound `C#CCOc1ccc(/C=C2/C(=O)ON=C2C)cc1OCC`, the binding response (% of control) was 107% (inactive).
For `COc1ccc(S(=O)(=O)N2CCOCC2)cc1C(=O)NC1CCCCC1`, the binding response (% of control) is 104% (inactive).
The result for `Cc1ccc(C2CC(c3cccc(NS(C)(=O)=O)c3)=NN2S(C)(=O)=O)cc1` (stereo not drawn) reads 20% (active).
On to `Cc1cc(-c2csc(N)n2)c(C)n1Cc1ccccc1`, for which the binding response (% of control) is 89% (inactive).
For the compound `COc1ccc(Cn2c(=S)[nH]c3cc(C(=O)NCCCN4CCOCC4)ccc3c2=O)cc1`, the binding response (% of control) was 115% (inactive).
Consider `CS(=O)(=O)N(CC(=O)N1CCCCCC1)c1cccc(Cl)c1Cl`, for which the binding response (% of control) is 108% (inactive).
On to `COc1ccc(-c2noc(CNC(=O)C(C)Oc3ccccc3)n2)cc1` (stereo not drawn), for which the binding response (% of control) was 98% (inactive).
Take `O=S(=O)(c1ccccc1)c1nc(Cc2ccccc2)oc1N1CCOCC1`: the binding response (% of control) was 102% (inactive).
The result for `Cc1cc(C(=O)NC2CCN(Cc3ccccc3)CC2)n[nH]1` reads 98% (inactive); that for `CCCn1c(=N)n(CC(=O)c2ccc(Cl)c(Cl)c2)c2ccccc21`, 139% (active).
Regarding `N=c1c2c(-c3ccccc3)c(-c3ccccc3)n(Cc3ccccc3)c2ncn1CCCO`, the binding response (% of control) was 155% (active).
For the compound `O=C(CC1SCCNC1=O)Nc1ccc(Cl)cc1` (stereo not drawn), the binding response (% of control) was 87% (inactive).
`O=C(Nc1cnn(Cc2ccc(Cl)cc2)c1)C1CCCC1`: the binding response (% of control) was 110% (inactive).
`COc1cc2c(cc1OC)C(c1ccc(C)o1)CC(=O)N2` (stereo not drawn): the binding response (% of control) was 98% (inactive).
For the compound `CN(C)S(=O)(=O)c1ccc2oc(SCC(=O)Nc3ccccc3F)nc2c1`, the binding response (% of control) is 99% (inactive).
Under `O=C(N/N=C/c1cccc(O)c1)c1cc2c(ccc3ccccc32)o1` stands 97% (inactive); under `CN(C)CCCN(C(=O)c1ccc(S(=O)(=O)N2CCCCCC2)cc1)c1nc2ccc(Br)cc2s1`, 237% (active).
With `COc1ccc(C2NC(=O)C(=O)/C2=C(\O)c2ccc(Cl)cc2)cc1OC` (stereo not drawn), the binding response (% of control) is 109% (inactive).
Under `Cc1ccc(OCC(=O)OC(C)CN(C)Cc2ccccc2)cc1` (stereo not drawn) stands 94% (inactive).
The result for `COC(=O)CN1C(=O)C(C)(C)Oc2ccc(C(=O)Nc3cccc(OC)c3)cc21` reads 108% (inactive); that for `O=C1Nc2ccc(Br)cc2/C1=N/N=C/C1=C(N2CCOCC2)C(=C\c2ccccc2)/CC1`, 40% [inhibitor] (active); that for `O=C(Cn1cnc2ccccc21)Nc1ccccc1-c1ccccc1`, 115% (inactive).
Under `Cc1ccc(-c2nc3ccccc3[nH]2)cc1NC(=O)c1sc2ccccc2c1Cl` stands 98% (inactive); under `CCC(C)C(=O)Nc1ccccc1N1CCN(c2ccc(F)cc2)CC1` (stereo not drawn), 101% (inactive).
In the case of `COc1ccc(S(=O)(=O)NCCc2c[nH]c3ccccc23)cc1OC`, the binding response (% of control) was 100% (inactive).
The result for `CCOC(=O)c1cc(-c2nnc(-c3cc(OC)c(OC)c(OC)c3)o2)c(C)nc1C` reads 104% (inactive); that for `NS(=O)(=O)c1cccc(NC(=O)CN2CCCc3ccccc32)c1`, 99% (inactive).
The result for `CC(C)(C)NC(=O)c1ccc(Cn2cc(C(F)(F)F)ccc2=O)cc1` reads 101% (inactive); that for `CN1CCN(CCCNC(=O)c2ccc(/C=C3\Oc4ccccc4N(Cc4ccc(Cl)cc4)C3=O)cc2)CC1`, 171% (active); that for `CN1/C(=C\C(=O)c2cccnc2Cl)C(C)(C)c2ccccc21`, 95% (inactive).
Under `Cc1cc2oc3ccc(NCCC4CCCN4C)cc3c(=O)c2cc1C` (stereo not drawn) stands 135% (inactive); under `O=C(COc1ccc2ccc(=O)oc2c1)NCC(O)c1ccccc1` (stereo not drawn), 104% (inactive); under `Cc1noc(C)c1S(=O)(=O)Nc1ccc(C(=O)O)cc1`, 100% (inactive).
In the case of `O=C(COc1cc2oc(=O)c3c(c2cc1Cl)CCC3)NCCCN1CCOCC1`, the binding response (% of control) was 100% (inactive).
Under `CN=C1SC(C(=O)O)CC(=O)N1C` (stereo not drawn) stands 3% (active); under `COc1ccc(CN2[C@@H](CC(=O)O)c3cc(F)ccc3S2(=O)=O)cc1`, 84% (inactive).
The result for `Cc1nc(-c2ccc(Cl)cc2)sc1C1(C)CC(c2ccc(Br)cc2)=NO1` (stereo not drawn) reads 95% (inactive).
Regarding `CCN1C(=NCC(C)C)N[C@@H](CCc2ccccc2)[C@H](C(=O)NCC(C)C)[C@H]1C`, the binding response (% of control) is 103% (inactive).
The result for `O=C(NCc1ccccc1Cl)NC(=O)c1csc([N+](=O)[O-])c1` reads -14% [inhibitor] (active); that for `O=C1c2ccccc2S(=O)(=O)c2cc(N3CCN(c4ccccn4)CC3)ccc21`, 97% (inactive); that for `Cc1ccccc1Cn1c(=O)[nH]c2ccccc21`, 48% (inactive).
For `Cc1noc(C)c1C(=O)OCC(=O)/C=C1\N(C)c2ccccc2C1(C)C`, the binding response (% of control) is 96% (inactive).
`Fc1ccc(-c2ccc(CNCc3ccccn3)o2)cc1Cl`: the binding response (% of control) was 140% (active).
The result for `COc1ccc(Oc2cn[nH]c2-c2ccc(OC)cc2O)cc1` reads 98% (inactive).
In the case of `CC1CCN(c2ccc([N+](=O)[O-])cc2C(N)=O)CC1`, the binding response (% of control) was 95% (inactive).
As to `O=C(CN1CCOc2ccccc21)N1CCC(Cc2ccccc2)CC1`, the binding response (% of control) was 107% (inactive).
On to `Cc1c(CCO)sc[n+]1CC(=O)OC12CC3CC(CC(C3)C1)C2`, for which the binding response (% of control) was 97% (inactive).
Under `Cc1ccc(C)c(CN2CCC(CNC(=O)Nc3ccc(C)c(F)c3)CC2)c1` stands 150% (active); under `CSc1ccc(/C=N/N2CCN(Cc3ccccc3Cl)CC2)cc1`, 99% (inactive).
The result for `Cc1cc(=O)[nH]c(SCc2cc(Cl)ccc2OC(F)F)n1` reads 106% (inactive); that for `O=C(CCCn1c(=O)[nH]c2cc(Cl)ccc2c1=O)NCCN1CCN(c2ccccc2)CC1`, 97% (inactive); that for `OCCNc1nc(Nc2ccc(Cl)c(Cl)c2)nc2ccccc12`, 150% (active).
The result for `OCC1(CCc2ccccc2)CCN(Cc2ccc3nsnc3c2)CC1` reads 89% (inactive).
Consider `COC(=O)c1cc(NC(=O)c2ccco2)ccc1N1CCOCC1`, for which the binding response (% of control) was 99% (inactive).
Turning to `Cc1ccc2c(C)c(C(=O)N3CCN(c4ccncc4)CC3)oc2c1C`, the binding response (% of control) was 159% (active).
The result for `CC1CCCN(c2ccc(C(=O)NCCc3ccccc3)cn2)C1` (stereo not drawn) reads 97% (inactive).
